Each structure is given as a SMILES string. Values joined by “and” are separate entries in the source; they are usually repeats but may differ in a detail not shown here. Equal entries are not always repeated.

One assay concerns HT29 RNF43 G659fs (RNF43 659mut, CRISPR-edited). The assay is described as follows: cell viability activity relative to DMSO (negative = inhibition); higher = more viable cells (less growth inhibition). The note with it: 5 µM; 96 h. The procedure:
(§1)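 Broad Repurposing Library primary screen at a single dose of 5 uM. HT29 sg-Ctrl and HT29 RNF43 G659fs CRISPR-edited isogenic cells were seeded at 2500 cells/well in 384-well plates in duplicate and treated for 96 h. Viability was read by CellTiter-Glo and reported as % activity relative to DMSO, with MG132 as the positive control (negative = growth inhibition).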
Turning to `O=C(Cc1ccc(-c2ccc(OCCN3CCOCC3)cc2)cn1)NCc1ccccc1`, the cell viability activity is -59.4%.
Consider `Cc1ccc(C)c(OCCCC(C)(C)C(=O)O)c1`, for which the cell viability activity was -30%.
Regarding `CC1=NN(c2ccc(C(=O)O)cc2)C(=O)/C1=C\c1ccc(-c2cc(C)c(C)cc2[N+](=O)[O-])o1`, the cell viability activity is -62.3%.
For `C[C@H]1O[C@@H](O[C@H]2CC[C@@]3(C)[C@H](CC[C@@H]4[C@@H]3C[C@@H](O)[C@]3(C)[C@@H](C5=CC(=O)OC5)CC[C@]43O)C2)C[C@H](O)[C@@H]1O[C@H]1C[C@H](O)[C@H](O[C@H]2C[C@H](O)[C@H](O[C@@H]3O[C@H](CO)[C@@H](O)[C@H](O)[C@H]3O)[C@@H](C)O2)[C@@H](C)O1`, the cell viability activity is -90.5%.
Regarding `C[n+]1cc2c3c(ccc2c2ccc4cc5c(cc4c21)OCO5)OCO3`, the cell viability activity was -97.3%.
As for `Nc1cc(C(F)(F)F)c(-c2cc(N3CCOCC3)nc(N3CCOCC3)n2)cn1`, the cell viability activity is -75.9%.
With `COC[C@H](C)NC1CCC(Nc2cc(-c3cccc(NCC4(C#N)CCOCC4)n3)c(Cl)cn2)CC1` (some centres undefined), the cell viability activity was -67.4%.
Consider `C/C(=N/Nc1nnc2c(n1)[nH]c1c(C)cccc12)c1ccccn1`, for which the cell viability activity is -87.6%.
For the compound `O=C(/C=C/c1cccc(S(=O)(=O)Nc2ccccc2)c1)NO`, the cell viability activity was -88.3%.
On to `CN(C)C/C=C/C(=O)Nc1cccc(C(=O)Nc2cccc(Nc3ncc(Cl)c(-c4c[nH]c5ccccc45)n3)c2)c1`, for which the cell viability activity is -91.7%.
With `O=C(O)c1ccc[n+]([O-])c1`, the cell viability activity is -66%.
As for `CCN(CC)CCNC(=O)c1c(C)[nH]c(/C=C2\C(=O)Nc3ccc(F)cc32)c1C`, the cell viability activity was -99.7%.
As to `CN(C)CCCC(=O)Nc1ccc(C(=O)Nc2cccc(Nc3ncc(Cl)c(-c4c[nH]c5ccccc45)n3)c2)cc1`, the cell viability activity is -70.8%.
With `COc1cc(F)c(F)c(Nc2ccc(I)cc2F)c1NS(=O)(=O)C1(C[C@H](O)CO)CC1`, the cell viability activity is -74.1%.
`COc1cccc2cc(-c3nc([C@H]4CC[C@H](C(=O)O)CC4)n4ncnc(N)c34)[nH]c12`: the cell viability activity is -50.5%.
In the case of `C#C[C@]1(O)CC[C@H]2[C@@H]3CCC4=C(CCC(=O)C4)[C@H]3CC[C@@]21C`, the cell viability activity is -62.8%.
As for `O=C(c1c(F)ccc(NS(=O)(=O)N2CC[C@@H](F)C2)c1F)c1c[nH]c2ncc(-c3cnc(C4CC4)nc3)cc12`, the cell viability activity was -66.1%.
The same measure, in the same setting: in the case of `CNC(=O)c1ccccc1Nc1nc(Nc2ccc(N3CCOCC3)cc2OC)ncc1Cl` it was -73.1%.
On to `Cc1c(-c2ccc(O)cc2)n(Cc2ccc(OCCN3CCCCCC3)cc2)c2ccc(O)cc12`, for which the cell viability activity was -67.2%.
Turning to `Nc1c2ccccc2nc2ccccc12`, the cell viability activity was -86.1%.
For the compound `Cc1cc(NC(=O)NCCN2CCC(O)(Cc3ccccc3)CC2)c2ccccc2n1`, the cell viability activity was -36.2%.
Turning to `OC1(c2ccc(Cl)c(C(F)(F)F)c2)CCN(CCCC(c2ccc(F)cc2)c2ccc(F)cc2)CC1`, the cell viability activity was -83%.
As to `Cc1csc(-c2nnc(Nc3ccc(Oc4ncccc4-c4ccnc(N)n4)cc3)c3ccccc23)c1`, the cell viability activity was -28.2%.
With `COc1cc2nc(N3CCC(N4CCCCC4)CC3)nc(NC3CCCCCC3)c2cc1OC`, the cell viability activity is -93.5%.
On to `Cc1ccc(C(=O)Nc2ccc(Oc3cc4cnn(C)c4cc3-c3cn[nH]c3)c(F)c2)c(=O)n1-c1ccc(F)cc1`, for which the cell viability activity was -41.5%.
In the case of `NS(=O)(=O)C#Cc1ccccc1`, the cell viability activity is -68.8%.
On to `CCCCC(=O)O[C@H]1CC[C@H]2[C@@H]3CCc4cc(O)ccc4[C@H]3CC[C@]12C`, for which the cell viability activity was -22.9%.
Turning to `CN1CCN(Cc2ccc(-c3cnc4[nH]cc(-c5ccc6[nH]ccc6c5)c4c3)cc2)CC1`, the cell viability activity is -90.1%.
The same measure, in the same setting: in the case of `C/C(=N\NC(=S)N1CCC1)c1ccccn1` it was -82.2%; in that of `Cn1c(Nc2ccc(C(F)(F)F)cc2)nc2cc(Oc3ccnc(-c4ncc(C(F)(F)F)[nH]4)c3)ccc21`, -82%; in that of `NC(=O)c1cnc(N[C@@H]2CCCC[C@@H]2N)nc1Nc1cccc(-n2nccn2)c1`, -35.6% and -40.3%.
The same measure, in the same setting: then `Cn1cc(CNCC2CCN(c3ncc(C(=O)NO)cn3)CC2)c2ccccc21`, with -95.9%; and `COc1cccc(-c2cc(F)ccc2[C@H]2Cc3nc(N)nc(C)c3C(=O)N2)n1`, with -82.4%; and `CCCCC(CC)CNC(=N)NC(=N)NCCCCCCNC(=N)NC(=N)NCC(CC)CCCC` (centres undefined), with -90.6%.
On the same count and under the same terms, in the case of `CN(C)C(=O)CCSC(SCCC(=O)O)c1cccc(/C=C/c2ccc3ccc(Cl)cc3n2)c1` (centres undefined) it was -22.6%; in that of `Nc1nc(=O)n([C@H]2C[C@H](O)[C@@H](CO)O2)cc1F`, -64.2%.
Take `C[C@H](Oc1ccc(S(C)(=O)=O)cc1C(=O)N1CCN(c2ncc(C(F)(F)F)cc2F)CC1)C(F)(F)F`: the cell viability activity is -65.2%.

In another assay the test system is HT29 sg-Ctrl (RNF43 wildtype). Described as above. Conditions: 5 µM; 96 h. The procedure: as §1
`O=C(Cc1ccc(-c2ccc(OCCN3CCOCC3)cc2)cn1)NCc1ccccc1`: the cell viability activity is -52%.
Regarding `Cc1ccc(C)c(OCCCC(C)(C)C(=O)O)c1`, the cell viability activity is -39.7%.
On the same count and under the same terms, in the case of `CC1=NN(c2ccc(C(=O)O)cc2)C(=O)/C1=C\c1ccc(-c2cc(C)c(C)cc2[N+](=O)[O-])o1` it was -79.6%; in that of `C[C@H]1O[C@@H](O[C@H]2CC[C@@]3(C)[C@H](CC[C@@H]4[C@@H]3C[C@@H](O)[C@]3(C)[C@@H](C5=CC(=O)OC5)CC[C@]43O)C2)C[C@H](O)[C@@H]1O[C@H]1C[C@H](O)[C@H](O[C@H]2C[C@H](O)[C@H](O[C@@H]3O[C@H](CO)[C@@H](O)[C@H](O)[C@H]3O)[C@@H](C)O2)[C@@H](C)O1`, -91.5%; in that of `C[n+]1cc2c3c(ccc2c2ccc4cc5c(cc4c21)OCO5)OCO3`, -96.2%.
`Nc1cc(C(F)(F)F)c(-c2cc(N3CCOCC3)nc(N3CCOCC3)n2)cn1`: the cell viability activity was -60.1%.
As for `COC[C@H](C)NC1CCC(Nc2cc(-c3cccc(NCC4(C#N)CCOCC4)n3)c(Cl)cn2)CC1` (some centres undefined), the cell viability activity is -89.4%.
In the case of `C/C(=N/Nc1nnc2c(n1)[nH]c1c(C)cccc12)c1ccccn1`, the cell viability activity is -86.8%.
Consider `O=C(/C=C/c1cccc(S(=O)(=O)Nc2ccccc2)c1)NO`, for which the cell viability activity was -73.9%.
Take `CN(C)C/C=C/C(=O)Nc1cccc(C(=O)Nc2cccc(Nc3ncc(Cl)c(-c4c[nH]c5ccccc45)n3)c2)c1`: the cell viability activity was -94.7%.
Turning to `O=C(O)c1ccc[n+]([O-])c1`, the cell viability activity was -67.1%.
Regarding `CCN(CC)CCNC(=O)c1c(C)[nH]c(/C=C2\C(=O)Nc3ccc(F)cc32)c1C`, the cell viability activity was -99.2%.
Regarding `CN(C)CCCC(=O)Nc1ccc(C(=O)Nc2cccc(Nc3ncc(Cl)c(-c4c[nH]c5ccccc45)n3)c2)cc1`, the cell viability activity is -78.1%.
On the same count and under the same terms, then `COc1cc(F)c(F)c(Nc2ccc(I)cc2F)c1NS(=O)(=O)C1(C[C@H](O)CO)CC1`, with -78.3%.
As to `COc1cccc2cc(-c3nc([C@H]4CC[C@H](C(=O)O)CC4)n4ncnc(N)c34)[nH]c12`, the cell viability activity is -27.5%.
With `C#C[C@]1(O)CC[C@H]2[C@@H]3CCC4=C(CCC(=O)C4)[C@H]3CC[C@@]21C`, the cell viability activity was -59.4%.
On to `O=C(c1c(F)ccc(NS(=O)(=O)N2CC[C@@H](F)C2)c1F)c1c[nH]c2ncc(-c3cnc(C4CC4)nc3)cc12`, for which the cell viability activity was -69%.
`CNC(=O)c1ccccc1Nc1nc(Nc2ccc(N3CCOCC3)cc2OC)ncc1Cl`: the cell viability activity was -70.3%.
Take `Cc1c(-c2ccc(O)cc2)n(Cc2ccc(OCCN3CCCCCC3)cc2)c2ccc(O)cc12`: the cell viability activity was -93.1%.
For the compound `Nc1c2ccccc2nc2ccccc12`, the cell viability activity was -86.8%.
For `Cc1cc(NC(=O)NCCN2CCC(O)(Cc3ccccc3)CC2)c2ccccc2n1`, the cell viability activity is -24.3%.
As for `OC1(c2ccc(Cl)c(C(F)(F)F)c2)CCN(CCCC(c2ccc(F)cc2)c2ccc(F)cc2)CC1`, the cell viability activity was -60.6%.
On the same count and under the same terms, then `Cc1csc(-c2nnc(Nc3ccc(Oc4ncccc4-c4ccnc(N)n4)cc3)c3ccccc23)c1`, with -46.6%; and `COc1cc2nc(N3CCC(N4CCCCC4)CC3)nc(NC3CCCCCC3)c2cc1OC`, with -95.5%.
For the compound `Cc1ccc(C(=O)Nc2ccc(Oc3cc4cnn(C)c4cc3-c3cn[nH]c3)c(F)c2)c(=O)n1-c1ccc(F)cc1`, the cell viability activity was -29%.
The same measure, in the same setting: then `NS(=O)(=O)C#Cc1ccccc1`, with -72.2%; and `CCCCC(=O)O[C@H]1CC[C@H]2[C@@H]3CCc4cc(O)ccc4[C@H]3CC[C@]12C`, with -32.5%.
Take `CN1CCN(Cc2ccc(-c3cnc4[nH]cc(-c5ccc6[nH]ccc6c5)c4c3)cc2)CC1`: the cell viability activity is -82.4%.
As for `C/C(=N\NC(=S)N1CCC1)c1ccccn1`, the cell viability activity is -88.9%.
In the case of `Cn1c(Nc2ccc(C(F)(F)F)cc2)nc2cc(Oc3ccnc(-c4ncc(C(F)(F)F)[nH]4)c3)ccc21`, the cell viability activity was -67.4%.
Turning to `NC(=O)c1cnc(N[C@@H]2CCCC[C@@H]2N)nc1Nc1cccc(-n2nccn2)c1`, the cell viability activity is -34.2% and -41.6%.
For the compound `Cn1cc(CNCC2CCN(c3ncc(C(=O)NO)cn3)CC2)c2ccccc21`, the cell viability activity is -92.8%.
For the compound `COc1cccc(-c2cc(F)ccc2[C@H]2Cc3nc(N)nc(C)c3C(=O)N2)n1`, the cell viability activity was -81.1%.
In the case of `CCCCC(CC)CNC(=N)NC(=N)NCCCCCCNC(=N)NC(=N)NCC(CC)CCCC` (centres undefined), the cell viability activity was -88.4%.
On to `CN(C)C(=O)CCSC(SCCC(=O)O)c1cccc(/C=C/c2ccc3ccc(Cl)cc3n2)c1` (centres undefined), for which the cell viability activity came out at 5.04%.
Consider `Nc1nc(=O)n([C@H]2C[C@H](O)[C@@H](CO)O2)cc1F`, for which the cell viability activity is -71%.
`C[C@H](Oc1ccc(S(C)(=O)=O)cc1C(=O)N1CCN(c2ncc(C(F)(F)F)cc2F)CC1)C(F)(F)F`: the cell viability activity is -57.9%.

For the origin of these results see the supplement of paper PMC9177965.
